The panel holds about 83,000 compounds, 20% with a hit somewhere; the sample as a whole holds those more often.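 Interpretation: 100, growth as untreated; towards 0, rising growth inhibition; 0, no net growth; 0 to -100, cell death. Compounds scoring below 10 were considered active.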 The source made the active and inactive calls.
What was measured:
Test in all cases: NCI-60 one-dose screen, 48 h (100 = growth as untreated, 0 = no growth, -100 = all killed)
Details in all cases: 10 µM unless noted
[1] = test system: NCI-H23 lung
[2] = test system: NCI-H226 lung
[3] = test system: NCI-H322M lung
[4] = test system: HOP-62 NSCLC
[5] = test system: NCI-H460 lung
[6] = test system: HOP-92 NSCLC
[7] = test system: NCI-H522 lung
[8] = test system: A549/ATCC NSCLC
[9] = test system: 786-0 renal
[10] = test system: COLO 205 colon
[11] = test system: DU-145 prostate
[12] = test system: K-562 leukemia
[13] = test system: MALME-3M melanoma
[14] = test system: MDA-MB-231 breast
[15] = test system: RXF 393 renal
[16] = test system: SF-268 CNS
[17] = test system: SF-295 CNS
[18] = test system: SF-539 CNS
[19] = test system: UACC-257 melanoma
[20] = test system: M14 melanoma

Measured: growth

O=C1C(=O)N(CCCCn2cc(-c3ccccc3)nn2)c2ccccc21
inactive: [1] 101% | [2] 106% | [3] 103% | [4] 106% | [5] 99.9% | [6] 101% | [7] 100% | [8] 108% | [9] 102% | [10] 112% | [11] 105% | [12] 109% | [13] 92.9% | [14] 102% | [15] 114% | [16] 101% | [17] 102% | [18] 93.9% | [19] 100% | [20] 96.1%

CCN1CCN(C(=O)[C@]23CCC(C)(C)C[C@H]2C2=CC[C@@H]4[C@@]5(C)CC/C(=N/O)C(C)(C)[C@@H]5CC[C@@]4(C)[C@]2(C)CC3)CC1
active: [14] 9.19%
inactive: [1] 69.7% | [2] 66.5% | [3] 86.1% | [4] 76.9% | [5] 72% | [6] 52.7% | [7] 45.2% | [8] 74% | [9] 57.5% | [10] 87.9% | [11] 86.4% | [12] 58.8% | [13] 62.9% | [15] 81.2% | [16] 67.2% | [17] 65.7% | [18] 80.4% | [19] 80.4% | [20] 65.6%

Cc1ccc(/C=C(\C#N)c2cc3ccccc3n2C)cc1
active: [10] 3.21% | [17] 9.43% | [18] 8.03%
inactive: [1] 24.6% | [2] 57.6% | [3] 58.7% | [4] 47.1% | [5] 11% | [6] 90.5% | [7] 31.3% | [8] 31.2% | [9] 49.9% | [11] 25.5% | [12] 14.7% | [13] 59.8% | [14] 18.7% | [15] 20.6% | [16] 64.4% | [19] 89.6% | [20] 14%

Nc1c2c(nc3ccc(Cl)cc13)CC(c1ccccc1)CC2=O (stereo not given)
inactive: [1] 58.6% | [2] 85% | [3] 62.1% | [4] 53.9% | [5] 15.2% | [6] 84.6% | [7] 41.1% | [8] 56.7% | [9] 55.1% | [10] 39.3% | [11] 63.9% | [12] 18% | [13] 40.3% | [14] 66.8% | [15] 55.8% | [16] 64.1% | [17] 24.5% | [18] 38.5% | [19] 64% | [20] 13.9%

Cn1nc(-c2ccccc2)c2c(-c3ccccc3)onc2c1=O
inactive: [1] 48% | [2] 62.1% | [3] 55.4% | [4] 31% | [5] 28.3% | [6] 43.9% | [7] 10.6% | [8] 35.4% | [9] 49.7% | [10] 15.2% | [11] 34.6% | [12] 13% | [13] 62.9% | [14] 52% | [15] 23.8% | [16] 47% | [17] 27.3% | [19] 49.2% | [20] 42.3%
active: [18] 2.75%

COc1ccccc1-n1cnc(N)c1C(=O)c1cc(OC)c(OC)c(OC)c1
inactive: [1] 70% | [2] 56.7% | [3] 81.4% | [4] 52.8% | [5] 14.5% | [6] 70.3% | [8] 47.9% | [9] 37.9% | [10] 66.1% | [11] 73.9% | [12] 22% | [13] 50.1% | [14] 64.8% | [15] 33% | [16] 38.5% | [17] 24.9% | [18] 35.6% | [19] 59.8% | [20] 44.5%
active: [7] 1.87%

CC1(C)[C@@H](O)CC[C@]2(C)[C@H]3CC[C@@H]4[C@H]5[C@H](C(=O)/C=C/c6ccc(C(F)(F)F)cc6)CC[C@]5(CO)CC[C@@]4(C)[C@]3(C)CC[C@@H]12
inactive: [1] 56.9% | [2] 30% | [3] 80.7% | [4] 97.4% | [5] 65.4% | [6] 66% | [7] 60.6% | [8] 47.8% | [9] 64.9% | [10] 73.8% | [11] 70.1% | [12] 32.9% | [14] 71.4% | [15] 32.3% | [16] 75.5% | [17] 72.1% | [18] 55.1% | [19] 67.4%
active: [13] 8.37% | [20] 7.81%

Cc1ccc(-c2ccc(/C=C(\C#N)c3nc(-c4ccco4)cs3)o2)cc1
inactive: [1] 95% | [2] 92.7% | [3] 90.2% | [4] 97.5% | [5] 99.3% | [6] 100% | [7] 96.4% | [8] 103% | [9] 106% | [10] 99.1% | [11] 108% | [12] 95% | [13] 109% | [14] 93% | [15] 136% | [16] 107% | [17] 96.6% | [18] 103% | [19] 113% | [20] 93.7%

Cc1ccnc2c(OCc3ccccc3)cccc12
inactive: [1] 93.5% | [2] 81.9% | [3] 76.4% | [4] 106% | [5] 86.1% | [6] 53.4% | [7] 105% | [8] 93.5% | [9] 96.1% | [10] 113% | [11] 97.1% | [12] 99.2% | [13] 84.4% | [14] 72.1% | [15] 95.1% | [16] 92.5% | [17] 89.9% | [18] 104% | [19] 115% | [20] 93.4%

COc1cnc2c(c1)C(=O)c1c-2n(CCCNC(C)C)c(=O)c2cc([N+](=O)[O-])ccc12
active: [1] -67.8% | [2] -58.8% | [3] -31.6% | [4] -53.2% | [5] -74.1% | [6] -80.1% | [7] -56.6% | [8] -65.5% | [9] -88.2% | [10] -74.3% | [11] -58.4% | [12] -14.4% | [13] -58.2% | [14] -60.5% | [15] -80.7% | [16] -61.2% | [17] -76.2% | [18] -63% | [19] -67% | [20] -76.8%

O=C1C(Cl)=C(Nc2ccc(S(=O)(=O)c3ccc(NC4=C(Cl)C(=O)c5ccccc5C4=O)cc3)cc2)C(=O)c2ccccc21
active: [1] -12.9% | [6] -26.2% | [7] -67.4% | [10] -54.9% | [11] -15.1% | [12] 8.57% | [13] -48.5% | [15] -96% | [16] -56.3% | [18] 1.36% | [19] -81.3% | [20] -57.6%
inactive: [2] 91.2% | [3] 64.5% | [4] 36.1% | [5] 37.2% | [8] 74% | [9] 26.4% | [14] 45.4% | [17] 34.1%

COc1ccc(-c2cc(-c3cccs3)n(N=O)c(=O)c2C#N)cc1
inactive: [1] 89.1% | [2] 99.8% | [3] 106% | [4] 93.8% | [5] 102% | [6] 63.8% | [7] 93% | [8] 100% | [9] 93.5% | [10] 119% | [11] 119% | [12] 34.3% | [13] 127% | [14] 100% | [15] 96.3% | [16] 110% | [17] 102% | [18] 96.5% | [19] 101% | [20] 116%

CC1(C)C(=O)CC[C@]2(C)[C@H]3C(=O)C=C4[C@@H]5C[C@@](C)(C(=O)NCCNCCN)CC[C@]5(C)CC[C@@]4(C)[C@]3(C)CC[C@@H]12
inactive: [1] 98.4% | [2] 96.8% | [3] 108% | [4] 94.1% | [5] 99.2% | [6] 66.2% | [7] 111% | [8] 97.6% | [9] 99.9% | [10] 108% | [11] 102% | [12] 86.6% | [13] 92.2% | [14] 102% | [15] 103% | [16] 83.9% | [17] 101% | [18] 98.7% | [19] 101% | [20] 90.6%

N#CC1c2ccccc2-c2ccccc2N1C(=O)c1ccccc1 (stereo not given)
active: [10] -1.39% | [17] 4.01% | [18] 0.949% | [20] 2.12%
inactive: [1] 22.6% | [2] 17.8% | [3] 57% | [4] 48.7% | [5] 18.1% | [6] 45.2% | [7] 14.5% | [8] 31.8% | [9] 17% | [11] 11.9% | [12] 41.5% | [13] 84% | [14] 16.6% | [15] 31.7% | [16] 34.4% | [19] 75.9%

Cc1ccc(C)c2c1CCC2C(C)C (stereo not given)
inactive: [1] 91.9% | [2] 98.6% | [3] 97.9% | [4] 101% | [5] 105% | [6] 93.6% | [7] 94.8% | [8] 87.2% | [9] 98.7% | [10] 104% | [11] 103% | [12] 90.4% | [13] 101% | [14] 99.6% | [15] 112% | [16] 96.8% | [17] 102% | [18] 97.5% | [19] 89.6% | [20] 95%
